Laboratory results taken from PubChem BioAssay AID1159580 (chemical genetic matrix, 2015).
The whole screen tested about 5,500 compounds, of which about 2,000 (36%) were called active. Roughly 18% stayed inconclusive and do not appear here. No stated cut-off is given here; in the data, active means normalized growth mostly below about 0.91 (no sharp cut-off); inconclusive means no clear call, values can overlap the other calls; inactive means mostly above about 0.92. The list shows a part of the results.

Assay: chemical genetic growth profiling, strain panel (AID 1159580);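 further: tested at 20 µM; growth read once vehicle control cultures reached saturation at 30 °C; 1 = growth at the plate median or of vehicle wells; lower values mean less growth of the strain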
Settings: S. cerevisiae deletion strains, growth OD
[1] = locus YAL013W, strain DEP1, active compounds read low
[2] = locus YCL061C, strain MRC1, active compounds read low
[3] = locus YDR150W, strain NUM1, active compounds read low
[4] = locus YGR078C, strain PAC10, active compounds read low
[5] = locus YGR229C, strain SMI1, active compounds read low
[6] = locus YHR030C, strain SLT2, active compounds read low
[7] = locus YNL153C, strain GIM3, active compounds read low

Measured: normalized growth

COc1ccccc1NC(=O)N1CCCN(C(=O)c2cccs2)CC1
inactive: [1] 1.01 | locus YBR229C, strain ROT2, active compounds read low 1.02 | [2] 1.02 | locus YDL101C, strain DUN1, active compounds read low 1.03 | locus YDL134C, strain PPH21, active compounds read low 1.01 | [3] 1.05 | locus YEL061C, strain CIN8, active compounds read low 0.994 | [4] 1.01 | [5] 1.01 | [6] 1.03 | locus YHR087W, strain rtc3, active compounds read low 0.986 | locus YJR043C, strain POL32, active compounds read low 1.02 | locus YJR075W, strain HOC1, active compounds read low 1.02 | locus YKL190W, strain CNB1, active compounds read low 1.01 | locus YLR039C, strain RIC1, active compounds read low 1.05 | locus YLR058C, strain SHM2 (second series), active compounds read low 1 | locus YLR085C, strain ARP6, active compounds read low 1.03 | locus YLR262C, strain YPT6, active compounds read low 1.02 | locus YML094W, strain GIM5, active compounds read low 1.02 | locus YMR219W, strain ESC1, active compounds read low 1.01 | locus YMR263W, strain SAP30, active compounds read low 1.04 | [7] 1.01 | locus YNL298W, strain CLA4 (second series), active compounds read low 1.04 | locus YNL322C, strain KRE1, active compounds read low 1.01 | locus YNR030W, strain Alg12, active compounds read low 1.02 | locus YPL055C, strain LGE1, active compounds read low 1.01 | locus YPL241C, strain CIN2, active compounds read low 1.05 | locus YPR135W, strain CTF4, active compounds read low 1.04

OC1CCCCC1N1CCC(c2ccccc2)CC1 (stereo not drawn)
inactive: [1] 0.998 | locus YAL021C, strain ccr4, active compounds read low 0.998 | locus YAL026C, strain drs2, active compounds read low 0.994 | locus YAL030W, strain snc1, active compounds read low 0.992 | locus YAL040C, strain CLN3, active compounds read low 0.998 | locus YBL061C, strain skt5, active compounds read low 0.994 | locus YBR009C, strain hhf1, active compounds read low 0.957 | locus YBR023C, strain chs3, active compounds read low 0.999 | locus YBR171W, strain sec66, active compounds read low 0.99 | locus YBR231C, strain swc5, active compounds read low 0.993 | locus YBR279W, strain paf1, active compounds read low 0.999 | locus YCL011C, strain gbp2, active compounds read low 0.996 | locus YCL016C, strain dcc1, active compounds read low 0.989 | locus YCL061C, strain MRC1 (second series), active compounds read low 1.01 | [2] 0.993 | locus YCL069W, strain vba3, active compounds read low 0.989 | locus YCR088W, strain abp1, active compounds read low 0.983 | locus YDL005C, strain med2, active compounds read low 0.992 | locus YDL040C, strain nat1, active compounds read low 0.993 | locus YDR001C, strain nth1, active compounds read low 0.984 | locus YDR069C, strain doa4, active compounds read low 0.998 | locus YDR137W, strain rgp1, active compounds read low 0.945 | [3] 1 | locus YDR159W, strain sac3, active compounds read low 0.997 | locus YDR195W, strain ref2 0.941 | locus YDR297W, strain sur2, active compounds read low 0.995 | locus YDR334W, strain swr1, active compounds read low 0.996 | locus YDR335W, strain msn5, active compounds read low 0.997 | locus YDR363W, strain ESC2, active compounds read low 1.01 | locus YDR392W, strain spt3, active compounds read low 0.902 | locus YEL003W, strain gim4, active compounds read low 0.994 | locus YEL037C, strain rad23, active compounds read low 0.99 | locus YEL061C, strain CIN8 (second series), active compounds read low 0.989 | locus YER002W, strain NOP16, active compounds read low 0.992 | locus YER015W, strain faa2, active compounds read low 0.992 | locus YER016W, strain bim1, active compounds read low 0.993 | locus YER111C, strain swi4, active compounds read low 0.978 | locus YER155C, strain BEM2 (second series), active compounds read low 0.96 | locus YFR010W, strain ubp6, active compounds read low 0.988 | locus YGL167C, strain pmr1, active compounds read low 0.986 | locus YGL173C, strain kem1, active compounds read low 0.994 | locus YGL227W, strain vid30, active compounds read low 0.988 | locus YGL240W, strain doc1, active compounds read low 1.01 | locus YGL253W, strain hxk2, active compounds read low 0.996 | [4] 1.01 | [5] 1.01 | locus YHR013C, strain ard1, active compounds read low 0.941 | locus YHR027C, strain rpn1, active compounds read low 0.988 | [6] 0.979 | locus YHR079C, strain IRE1, active compounds read low 0.983 | locus YHR142W, strain chs7, active compounds read low 1.01 | locus YJL092W, strain hpr5, active compounds read low 0.989 | locus YJL095W, strain BCK1 (second series), active compounds read low 0.993 | locus YJL095W, strain BCK1, active compounds read low 0.984 | locus YJL115W, strain asf1, active compounds read low 0.991 | locus YJL129C, strain trk1, active compounds read low 1.02 | locus YJL154C, strain vps35, active compounds read low 0.987 | locus YJL164C, strain tpk1, active compounds read low 1 | locus YJL166W, strain qcr8, active compounds read low 1 | locus YJL187C, strain SWE1, active compounds read low 0.996 | locus YJR066W, strain TOR1, active compounds read low 0.934 | locus YKL160W, strain elf1, active compounds read low 1.02 | locus YKR026C, strain gcn3, active compounds read low 0.975 | locus YKR091W, strain srl3, active compounds read low 0.983 | locus YLL001W, strain dnm1, active compounds read low 0.981 | locus YLL026W, active compounds read low 0.995 | locus YLL041C, strain sdh2, active compounds read low 0.99 | locus YLR027C, strain aat2, active compounds read low 0.992 | locus YLR113W, strain HOG1, active compounds read low 0.999 | locus YLR221C, strain rsa3, active compounds read low 1.01 | locus YLR258W, strain gsy2, active compounds read low 0.984 | locus YLR262C, strain YPT6 (second series), active compounds read low 0.945 | locus YLR320W, strain mms22, active compounds read low 0.998 | locus YLR342W, strain FKS1, active compounds read low 0.981 | locus YLR357W, strain rsc2, active compounds read low 0.979 | locus YLR370C, strain arc18, active compounds read low 0.992 | locus YLR384C, strain iki3, active compounds read low 0.983 | locus YML120C, strain ndi1, active compounds read low 1.02 | locus YMR058W, strain fet3, active compounds read low 0.999 | locus YMR125W, strain sto1, active compounds read low 0.988 | locus YMR129W, active compounds read low 0.985 | locus YMR205C, strain PFK2, active compounds read low 0.953 | locus YMR231W, strain pep5, active compounds read low 0.988 | locus YMR307W, strain GAS1, active compounds read low 0.991 | locus YNL071W, strain lat1, active compounds read low 0.999 | locus YNL128W, strain TEP1, active compounds read low 0.978 | [7] 0.997 | locus YNL175C, strain NOP13, active compounds read low 0.994 | locus YNL183C, strain NPR1, active compounds read low 0.937 | locus YNL197C, strain WHI3, active compounds read low 0.993 | locus YNL209W, strain ssb2, active compounds read low 0.993 | locus YNL224C, strain SQS1, active compounds read low 0.997 | locus YNL248C, strain rpa49, active compounds read low 1.02 | locus YNL322C, strain KRE1 (second series), active compounds read low 0.992 | locus YNR049C, strain mso1, active compounds read low 0.989 | locus YOR001W, strain rrp6, active compounds read low 1.01 | locus YOR070C, strain gyp1, active compounds read low 0.992 | locus YOR080W, strain dia2, active compounds read low 0.988 | locus YOR083W, strain WHI5 (second series), active compounds read low 1 | locus YOR083W, strain WHI5, active compounds read low 1.02 | locus YOR106W, strain vam3, active compounds read low 1.02 | locus YOR231W, strain MKK1, active compounds read low 0.986 | locus YOR265W, strain rbl2, active compounds read low 0.993 | locus YOR270C, strain vph1, active compounds read low 1 | locus YOR290C, strain snf2, active compounds read low 0.911 | locus YPL051W, strain arl3, active compounds read low 0.999 | locus YPL078C, strain atp4, active compounds read low 1.01 | locus YPL106C, strain sse1, active compounds read low 0.98 | locus YPL240C, strain hsp82, active compounds read low 1 | locus YPL256C, strain CLN2, active compounds read low 1
